Bioassay records (PubChem)
rCAG RNA binder – binders of r(CAG) RNA repeats, primary screen, biochemical, fluorescence | 1.3% of 370,000 active | r(CAG) RNA repeat, TO-PRO-1 dye displacement fluorescence | inhibition, % at 3 µM;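 active = inhibition above the plate cutoff, the mean of all test compounds on that plate plus 3 SD, cut at about 35% in these data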;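 note: higher means more dye released from RNA so lower well fluorescence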
APOBEC3G inh – APOBEC3G DNA deaminase inhibitors, primary screen, biochemical, fluorescence, single-stranded DNA substrate, uHTS. 0.28% of 330,000 active. inhibition, % at 20 µM. DNA dC->dU-editing enzyme APOBEC-3G (Homo sapiens), Q9HC16. recombinant A3G, ssDNA deamination FAM/TAMRA fluorescence;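 active = inhibition of at least 40% at 20 µM, with no more than 30% in the related APOBEC3A deaminase screen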
ALR inh – inhibitors of human ALR sulfhydryl oxidase, primary screen, biochemical, H2O2 detection, HRP-luminol luminescence, single point; FAD-linked sulfhydryl oxidase ALR (Homo sapiens), P55789; purified ALR, DTT oxidation; inhibition, % (test concentration not listed); 3.8% of 290,000 active;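 active = mean replicate inhibition above about 79%, with every replicate also reaching it, limit read from the data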
Target sequence (P55789 whole entry, looked up): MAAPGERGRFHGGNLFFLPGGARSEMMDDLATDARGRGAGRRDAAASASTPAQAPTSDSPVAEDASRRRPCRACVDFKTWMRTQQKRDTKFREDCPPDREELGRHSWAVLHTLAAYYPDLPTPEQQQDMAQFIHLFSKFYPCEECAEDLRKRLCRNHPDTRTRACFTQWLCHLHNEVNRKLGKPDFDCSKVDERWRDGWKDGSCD
aDG glyco act – activators of alpha-DG glycosylation, primary screen, uHTS, Pro5-aDG cells, AlphaScreen. 0.22% of 360,000 active. activation, % at 10 µM. alpha-DG glycosylation AlphaScreen (IIH6); 0% Pro5, 100% B10-LARGE cell signal;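 active = activation of at least 8% versus controls, or a plate z-score of at least 8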;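 note: Pro5 are CHO cells carrying HIG-tagged alpha-DG that lacks glycosylation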
PHOSPHO1 inh – PubChem AID 1565; Phosphoethanolamine/phosphocholine phosphatase (Homo sapiens), Q8TCT1; recombinant PHOSPHO1, absorbance phosphatase assay; inhibition, % at 13.3 µM; 1.1% of 290,000 active; in the data active = inhibition above about 60%
Target sequence (Q8TCT1 whole entry, looked up): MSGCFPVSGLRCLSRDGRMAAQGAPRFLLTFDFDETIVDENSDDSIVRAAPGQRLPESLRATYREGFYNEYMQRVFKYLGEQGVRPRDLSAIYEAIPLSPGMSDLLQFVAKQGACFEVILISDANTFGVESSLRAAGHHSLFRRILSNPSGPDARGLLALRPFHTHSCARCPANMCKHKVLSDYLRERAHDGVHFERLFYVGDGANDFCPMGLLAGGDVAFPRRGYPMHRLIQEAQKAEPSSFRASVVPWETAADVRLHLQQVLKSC
APOBEC3A inh – APOBEC3A ssDNA deaminase inhibitors, primary screen, selectivity assay for APOBEC3G inhibitor project, biochemical, FAM/TAMRA oligo cleavage fluorescence | DNA dC->dU-editing enzyme APOBEC-3A (Homo sapiens), P31941 | recombinant A3A, FAM/TAMRA ssDNA deamination fluorescence | AID 493011, 2011 | 0.41% of 330,000 active | inhibition, % at 20 µM;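 active = at least 40% inhibition at 20 µM here, with at most 30% in a related deaminase screen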
rCAG bind conf – small molecules binding CAG repeat RNA – biochemical, fluorescence, confirmation; shares compounds with rCAG RNA binder; r(CAG) RNA repeat, TO-PRO-1 dye displacement fluorescence; inhibition, % at 3 µM; 70% of 4,300 active; AID 652065, 2013;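 active = inhibition above a per-plate cutoff, the mean inhibition of sample wells plus 3 SD, cut at about 35% in these data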;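 note: loss of TO-PRO-1 fluorescence as compound displaces dye from 1x1 AA loop RNA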
DNA CAG counter – displacement of TO-PRO-1 from CAG DNA duplex, counter-screen for rCAG RNA repeat binder project, biochemical, fluorescence, TO-PRO-1 dye, d(CAG) DNA oligo. shares compounds with rCAG RNA binder. d(CAG) DNA oligo TO-PRO-1 dye displacement. inhibition, % at 3 µM. 94% of 4,300 active. AID 652068, 2013;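 active = inhibition above its plate's cutoff, the mean test-well inhibition plus 3 SD, cut at about 4.8% in these data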;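 note: hits displace the dye from DNA and so lower well fluorescence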
DNA CAG DR – inhibitors of DNA CAG/GTC TO-PRO-1 complex, dose response, counter-screen for rCAG RNA repeat binder project, biochemical, fluorescence, TO-PRO-1 dye. shares compounds with rCAG RNA binder. DNA CAG/GTC duplex TO-PRO-1 dye displacement fluorescence. IC50, µM. 20% of 250 active; in the data active = IC50 below about 10 µM
Large screens that a line does not name were inactive (follow-up assays come after a bar, where shown). A selection: hits, their analogues and other compounds. The true share with any hit is near 5.4%.

O=C(NCC(c1ccco1)N1CCCCC1)c1ccc(S(=O)(=O)Nc2ccccc2Cl)cc1 (configuration not stated)	rCAG RNA binder 43.1 (no result: PHOSPHO1 inh) | rCAG bind conf 38.8 | DNA CAG counter 8.8
COC(=O)[C@]12C[C@H](CC(=O)NCCC(C)C)C(=O)N(CCC3=CCCCC3)C1=C[C@H](C(C)(C)C)O[C@@H]2C	none (no result: APOBEC3G inh, ALR inh, aDG glyco act, PHOSPHO1 inh, APOBEC3A inh)
Cc1cccc(NS(=O)(=O)c2nnc(NC(=O)c3ccc(Cl)cc3)s2)c1	rCAG RNA binder 37 (no result: ALR inh) | rCAG bind conf inactive | DNA CAG counter 12
N#Cc1c(NC(NC(=O)c2ccco2)C(=O)c2ccccc2)sc2c1CCCC2 (configuration not stated)	none
CCN(CC)C(=O)CSc1nc2ccccc2c(=O)n1-c1cccc(OC)c1	none (no result: ALR inh)
N/C(=N\N=C\c1cccs1)SC1CC(=O)N(c2ccc(Br)cc2)C1=O (configuration not stated)	rCAG RNA binder 38.2 | rCAG bind conf 70.4 | DNA CAG counter 24.8 | DNA CAG DR inactive
Cc1ccc(NC(=O)N2CCC(c3nc4ccc(Cl)cc4[nH]3)CC2)cc1F	none (no result: APOBEC3G inh, ALR inh, aDG glyco act, PHOSPHO1 inh, APOBEC3A inh)
CCCCOc1ccc(Nc2cc(Cl)ccc2C(=O)O)cn1	rCAG RNA binder 70 | rCAG bind conf 64 | DNA CAG counter 16
N=C1/C(=C\c2ccc(-c3cc(Cl)cc(Cl)c3)o2)C(=O)N=C2SC=C(c3ccccc3)N12	rCAG RNA binder 37 | rCAG bind conf 38 | DNA CAG counter 22
COC(=O)[C@H]1C[C@@]2(n3ccc4ccccc43)c3ccccc3N(S(=O)(=O)c3ccccc3)[C@H]2N1C(=O)CNC1CCCCC1	none (no result: APOBEC3G inh, ALR inh, aDG glyco act, PHOSPHO1 inh, APOBEC3A inh)
N=C1/C(=C\c2ccc(SCc3ccco3)o2)C(=O)N=C2SC=NN12	rCAG RNA binder 41.1 | rCAG bind conf inactive | DNA CAG counter 8.4
Cc1ccc(NC(=S)NC(=O)/C=C/c2ccco2)c(O)c1	rCAG RNA binder 34.9 | rCAG bind conf 38.3 | DNA CAG counter 15.2
C/C(=N\N=C(/N)SC1CC(=O)N(c2ccc(Cl)cc2)C1=O)c1cccs1 (configuration not stated)	rCAG RNA binder 42.7 | rCAG bind conf 63.4 | DNA CAG counter 24.5
COc1ccc(S(=O)(=O)N2CCOCC2)cc1C(=O)Nc1ccc2c(c1)OCO2	none
O=C(NCC(=O)N1CCCCCCC1)c1ccc(Br)o1	none (no result: PHOSPHO1 inh)
CCOc1cccc(C(c2c(C)n(C)n(-c3ccccc3)c2=O)c2c(C)n(C)n(-c3ccccc3)c2=O)c1OC	none
Oc1csc(Cc2nc(-c3ccc4ccccc4c3)cs2)n1	rCAG RNA binder 36 | rCAG bind conf inactive | DNA CAG counter 18
O=C(CSc1nc2ccccc2c(=O)n1Cc1ccccc1)Nc1ccc(Br)cc1C(=O)O	rCAG RNA binder 66.2, ALR inh 97.3 | rCAG bind conf 83.5 | DNA CAG counter 55.7
O=C(O)/C(=C\c1ccccc1Cl)c1ccc(S(=O)(=O)N2CCCCC2)s1	rCAG RNA binder 51 | rCAG bind conf inactive | DNA CAG counter 9.4
O=C1CCCCN1CCC(=O)N1CCCC(Nc2ccc(F)c(F)c2)C1 (configuration not stated)	none
S=c1[nH]nc(-c2ccccc2)n1/N=C/c1ccc(Cl)cc1	none (no result: APOBEC3G inh, APOBEC3A inh)
